In all, about 310,000 compounds went through this assay and about 14,000 (4.5%) showed an effect of 50% or more. The effect is printed as a negative number. The full list was thinned out, with strong results kept by preference.
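Further: peak tail current of the secondary pulse compared with the same well before compound.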

The target of the assay is human ether-à-go-go-related gene (hERG) potassium channel (human, UniProt Q12809). Kind of assay: primary screen, population patch clamp on CHO cells stably expressing hERG; higher = less effect of the substance.
Sequence of human ether-à-go-go-related gene (hERG) potassium channel (Q12809 whole entry, looked up): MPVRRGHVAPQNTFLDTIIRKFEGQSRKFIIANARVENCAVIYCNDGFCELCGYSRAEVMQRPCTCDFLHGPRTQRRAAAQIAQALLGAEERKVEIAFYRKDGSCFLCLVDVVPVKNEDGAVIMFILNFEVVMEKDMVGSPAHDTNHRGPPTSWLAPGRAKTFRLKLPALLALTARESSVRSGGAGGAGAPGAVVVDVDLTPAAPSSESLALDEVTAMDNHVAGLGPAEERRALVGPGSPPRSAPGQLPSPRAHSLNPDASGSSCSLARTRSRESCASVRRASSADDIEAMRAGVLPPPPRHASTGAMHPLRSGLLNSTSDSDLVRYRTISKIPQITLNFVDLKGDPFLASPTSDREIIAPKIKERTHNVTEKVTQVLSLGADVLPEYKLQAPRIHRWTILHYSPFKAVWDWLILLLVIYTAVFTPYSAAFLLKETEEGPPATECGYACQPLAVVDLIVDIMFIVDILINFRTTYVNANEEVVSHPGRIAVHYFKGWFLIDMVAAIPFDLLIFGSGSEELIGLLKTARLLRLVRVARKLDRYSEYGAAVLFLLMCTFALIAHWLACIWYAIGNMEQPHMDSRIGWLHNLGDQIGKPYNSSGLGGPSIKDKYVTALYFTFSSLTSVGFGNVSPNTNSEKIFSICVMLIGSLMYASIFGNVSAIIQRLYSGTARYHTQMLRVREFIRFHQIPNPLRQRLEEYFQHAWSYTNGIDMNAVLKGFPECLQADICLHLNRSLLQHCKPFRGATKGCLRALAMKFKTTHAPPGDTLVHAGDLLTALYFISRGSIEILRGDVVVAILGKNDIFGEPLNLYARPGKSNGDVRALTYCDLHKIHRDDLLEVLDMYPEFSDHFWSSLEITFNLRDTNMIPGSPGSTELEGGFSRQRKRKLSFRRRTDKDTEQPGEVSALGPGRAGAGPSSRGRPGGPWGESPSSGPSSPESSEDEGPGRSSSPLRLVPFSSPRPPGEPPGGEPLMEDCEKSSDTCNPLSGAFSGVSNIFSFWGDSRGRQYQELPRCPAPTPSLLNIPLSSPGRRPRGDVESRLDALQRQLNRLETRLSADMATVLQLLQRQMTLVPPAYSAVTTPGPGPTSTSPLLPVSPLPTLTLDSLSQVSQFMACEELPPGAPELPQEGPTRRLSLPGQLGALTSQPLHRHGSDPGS
Turning to `CCN1C(=O)/C(=C\C=C2/C=CC=CN2CC)SC1=S`, the “hERG current change (%, negative = inhibition) at 10uM” value was -5.68%.
For `CN(CC(=O)N1CCc2ccccc21)S(=O)(=O)c1cccs1`, the “hERG current change (%, negative = inhibition) at 10uM” value is -22%.
Under `Cc1cccc(OCC(=O)Nc2ccc3c(c2)nc(CCN2CCN(C)CC2)n3C)c1` stands -37.1%.
With `Cc1cccc(N2CCN(C(=O)c3ccc(CS(=O)Cc4ccc(Cl)cc4)o3)CC2)c1C` (stereo not shown) the figure was -57%.
As to `Cc1ccc(NCc2nnc(SCC(=O)c3ccccc3)n2Cc2ccco2)c(C)c1`, the “hERG current change (%, negative = inhibition) at 10uM” value is recorded as -7.53%.
On to `O=C(OCC(=O)N1CCN(C(=O)c2ccco2)CC1)c1ccccc1OCc1ccc(Cl)cc1`, for which the “hERG current change (%, negative = inhibition) at 10uM” value is recorded as -35.3%.
On to `CC(=C1C(=O)c2ccccc2C1=O)N1CCN(C/C=C/c2ccccc2)CC1`, for which the “hERG current change (%, negative = inhibition) at 10uM” value was -55.6%.
As for `CCCCCOc1ccc(Br)cc1/C(C)=N/NC1=NCCN1`, the “hERG current change (%, negative = inhibition) at 10uM” value is -70.1%.
As for `O=C(O)c1cc(C(F)(F)F)nc2ccccc12`, the “hERG current change (%, negative = inhibition) at 10uM” value stood at 3.92%.
As to `O=C(Nc1ccc(Cc2ccncc2)cc1)c1ccc(Br)o1`, the “hERG current change (%, negative = inhibition) at 10uM” value stood at -35.8%.
As to `O=C(Nc1cc(Sc2ccccn2)cc([N+](=O)[O-])c1)c1ccc([N+](=O)[O-])cc1`, the “hERG current change (%, negative = inhibition) at 10uM” value amounted to -6.06%.
Under `Cc1cc(Cl)ccc1OCC(=O)N/N=C/c1ccncc1` stands -14.9%; under `CCn1ccnc1CNCc1ccc(OCC(O)CN(C)Cc2ccccc2)cc1` (stereo not shown), -11.7%; under `CC1(C)CC(CC(=O)NC(=S)Nc2ccc([N+](=O)[O-])cc2)C(=O)O1` (stereo not shown), -21.2%.
In the case of `COc1ccc(-c2noc(CCC(=O)NCCCN3CCN(c4ccccc4F)CC3)n2)cc1`, the “hERG current change (%, negative = inhibition) at 10uM” value is reported as -61%.
With `CCOc1ccccc1N(C)C(=O)CCS(=O)(=O)c1ccc2c(c1)NC(=O)CO2`, the “hERG current change (%, negative = inhibition) at 10uM” value is given as 5.58%.
On to `CC1CN(C(=O)c2cccc(COc3ccccc3Cl)c2)CC(C)O1` (stereo not shown), for which the “hERG current change (%, negative = inhibition) at 10uM” value is listed as -49.3%.
For the compound `CCN1/C(=C/C=C/C=C/C=C/c2sc3ccccc3[n+]2CC)Sc2ccccc21.[I-]`, the “hERG current change (%, negative = inhibition) at 10uM” value is -49.5%.
Consider `Br.CC(C)(C)C(=O)Cn1c(=N)n(Cc2ccccc2)c2ccccc21`, for which the “hERG current change (%, negative = inhibition) at 10uM” value turned out to be -48.2%.
For the compound `CCOC(=O)c1c(NC(=O)CSc2nc3ccccc3[nH]2)sc2c1CC(C)(C)NC2(C)C`, the “hERG current change (%, negative = inhibition) at 10uM” value is reported as -45.2%.
Under `CN1CCN(C(=O)C2CCC(=O)N(CCc3cccc(F)c3)C2)CC1` (stereo not shown) stands 12.3%.
As to `COc1ccc(N2CCN(C(=O)c3ccc(Br)cc3)CC2)c([N+](=O)[O-])c1`, the “hERG current change (%, negative = inhibition) at 10uM” value is -72.3%.
Take `CCOC(=O)C1(Cc2cccc(OC)c2)CCN(Cc2cccc(O)c2)CC1`: the “hERG current change (%, negative = inhibition) at 10uM” value was -54.7%.
For `Cc1ccc(C(=O)N2CCN(c3ccc(NC(=O)Cc4ccccc4)cc3)CC2)cc1`, the “hERG current change (%, negative = inhibition) at 10uM” value was -71.5%.
For the compound `CN(C)C(CNC(=O)c1cccs1)c1ccco1` (stereo not shown), the “hERG current change (%, negative = inhibition) at 10uM” value is on record as 0.144%.
With `CCc1ccc(Nc2nc(C)cc(C)n2)cc1.Cl` the figure was -1.21%; with `CC1CCN(CC(O)COC2CC(C)CC(C)(C)C2)CC1.Cl` (stereo not shown), -54.5%; with `CC(NC(=O)c1ccccc1[N+](=O)[O-])C1CC2CCC1C2` (stereo not shown), 5.96%.
In the case of `NS(=O)(=O)c1ccc(NC(=O)c2ccc3c(c2)OCO3)cc1`, the “hERG current change (%, negative = inhibition) at 10uM” value was 11.3%.
In the case of `FC(F)(F)c1cc(Oc2ccc(Cl)cc2)ncc1-c1nnc(-c2ccc(Cl)cc2)o1`, the “hERG current change (%, negative = inhibition) at 10uM” value is given as 5.81%.
Under `Cn1c(=O)cc(OCC(=O)N2CCN(C3CCCCC3)CC2)c2ccccc21` stands -18.6%; under `COc1ccc(C(=O)C2CCCN(Cc3ccc(NC(C)=O)cc3)C2)cc1OC` (stereo not shown), -21.1%; under `Cc1ccc(S(=O)(=O)N(C)C)cc1NC(=O)c1ccc(-n2cncn2)c([N+](=O)[O-])c1`, -38.8%.
Regarding `Brc1ccc(OCCN2CCOCC2)cc1`, the “hERG current change (%, negative = inhibition) at 10uM” value is recorded as 4.54%.
Regarding `CC(C)CCN1CCN(Cc2cc3ccccc3[nH]2)CC1CCO` (stereo not shown), the “hERG current change (%, negative = inhibition) at 10uM” value is reported as -22.4%.
With `CCCC(=O)Nc1c(C(=O)OCC)oc2ccccc12` the figure was 1.98%; with `COC(=O)c1cccc(-n2nnnc2SCC(=O)Nc2nc3c(s2)CCCC3)c1`, -0.926%.
`CC(C(=O)Nc1ccc(S(=O)(=O)N2CCCC2)cc1)N(C)Cc1ccc(F)cc1` (stereo not shown): the “hERG current change (%, negative = inhibition) at 10uM” value is recorded as -9.91%.
On to `CCc1ccc(NC(=O)CSc2nnc(C3CC3)n2CC2CCCO2)cc1` (stereo not shown), for which the “hERG current change (%, negative = inhibition) at 10uM” value is -22.4%.
Under `CCOc1ccc(NC(=O)CCN2CCN(c3ccccc3OC)CC2)cc1` stands -33.8%; under `CCOC(=O)c1c(NC(=O)CC2Nc3ccccc3NC2=O)sc(C)c1C` (stereo not shown), 10.6%.
Turning to `CCCN1CCN(C(=O)c2cn(CC(C)C)c(=O)c3cc(OC)c(OC)cc23)CC1`, the “hERG current change (%, negative = inhibition) at 10uM” value is -41.1%.
For the compound `COc1cccc(CN2CCC(C(=O)N3CCN(c4ccccc4F)CC3)CC2)c1OC.O=C(O)C(=O)O`, the “hERG current change (%, negative = inhibition) at 10uM” value is listed as -10.2%.
On to `N#Cc1ccc(COC(=O)c2cnc(Cl)c(Cl)c2)cc1`, for which the “hERG current change (%, negative = inhibition) at 10uM” value is on record as 8.12%.
Under `COc1cccc(CNC(=O)C2Cc3ccccc3CN2C(C)=O)c1` (stereo not shown) stands 2.81%; under `CCC(C)(C)NC(=O)Cc1ccccc1OC`, 23%.
Consider `Cn1c(N)c(C(=O)COC(=O)CCOc2ccc(C(C)(C)C)cc2)c(=O)n(C)c1=O`, for which the “hERG current change (%, negative = inhibition) at 10uM” value was -60.6%.
Turning to `CCc1nc2ccccc2n1CC(=O)N1CCN(Cc2ccccc2)CC1`, the “hERG current change (%, negative = inhibition) at 10uM” value is -61.5%.
`O=C(O)c1ccccc1C(=O)Nc1ccc(S(=O)(=O)N2CCCC2)cc1`: the “hERG current change (%, negative = inhibition) at 10uM” value stood at 22.3%.
Regarding `CCCCNCCOCCOc1ccccc1-c1ccccc1.O=C(O)C(=O)O`, the “hERG current change (%, negative = inhibition) at 10uM” value was -50.1%.
Under `CNC(=O)c1c(NC(=O)c2ccc(S(=O)(=O)N3CCCC3)cc2)sc2c1CCN(C(C)C)C2` stands 2.7%; under `COc1ccccc1/C=C\C=N\NC(=O)CCn1nnc2ccccc21`, -3.44%.
Turning to `Cc1cc(NS(=O)(=O)c2ccc(NC(=O)c3c(F)c(F)c(F)c(F)c3F)cc2)nc(C)n1`, the “hERG current change (%, negative = inhibition) at 10uM” value is given as 4.63%.
With `COc1ccc(CNCC(O)(c2ccccc2)c2ccccc2)cc1OC`, the “hERG current change (%, negative = inhibition) at 10uM” value was -60%.
Under `Cc1ccc(C(c2nnnn2CS(=O)(=O)c2ccc(C)cc2)N2CCC(C(N)=O)CC2)cc1` (stereo not shown) stands -55.1%.
As to `COc1ccc(CNC2CCCc3ccccc32)c(OC)c1` (stereo not shown), the “hERG current change (%, negative = inhibition) at 10uM” value is -36.9%.
Under `Cc1cc(C(F)F)n2nc(C(=O)Nc3ccc(S(=O)(=O)NC45CC6CC(CC(C6)C4)C5)cc3)nc2n1` stands -8.28%.
With `CC(C)(CC(=O)OCC(=O)Nc1ccccc1F)CC1=NS(=O)(=O)c2ccccc2N1` the figure was 0.85%.
On to `Cc1cccc2sc(N(CCCN(C)C)C(=O)c3sc4ccccc4c3Cl)nc12.Cl`, for which the “hERG current change (%, negative = inhibition) at 10uM” value is given as -13.5%.
For the compound `CCCCOc1ccc(C(O)(CC)CCN2CCOCC2)cc1` (stereo not shown), the “hERG current change (%, negative = inhibition) at 10uM” value is recorded as -13.4%.
`CCOc1ccc2[nH]c(=O)c(CN(CCN3CCCC3)C(=S)Nc3ccccc3OC)cc2c1`: the “hERG current change (%, negative = inhibition) at 10uM” value was -49.7%.
As to `O=C(c1cccc(F)c1F)N1CCCC1`, the “hERG current change (%, negative = inhibition) at 10uM” value is reported as 24.7%.
In the case of `COc1ccc(NC(=O)NC2(C(=O)N3CCN(C)CC3)CCCCC2)cc1`, the “hERG current change (%, negative = inhibition) at 10uM” value is recorded as 9.88%.
Turning to `CCN(CC)S(=O)(=O)c1ccc(NC(=O)Cc2cccs2)cc1`, the “hERG current change (%, negative = inhibition) at 10uM” value worked out at 5.81%.
As to `COc1ccc(Cl)cc1NC(=O)C1CCN(C(=O)C2CC(=O)N(c3ccc(C)cc3)C2)CC1` (stereo not shown), the “hERG current change (%, negative = inhibition) at 10uM” value is listed as -60.4%.
Under `O=C(COC(=O)Cc1ccc(Br)cc1)Nc1c(F)c(F)c(F)c(F)c1F` stands 13.4%.
For `CCOC(=O)c1cccc(-[n+]2c(-c3ccccc3)cc(-c3ccccc3)cc2-c2ccccc2)c1.[O-][Cl+3]([O-])([O-])[O-]`, the “hERG current change (%, negative = inhibition) at 10uM” value is on record as -73.5%.
With `CC(C)c1ccc(NC(=O)NCc2ccc3c(c2)OCO3)cc1`, the “hERG current change (%, negative = inhibition) at 10uM” value is on record as 13.4%.
For the compound `CC1(C)OC(=O)C(=CNc2ccccc2)C(=O)O1`, the “hERG current change (%, negative = inhibition) at 10uM” value is recorded as -4.48%.
`O=C(NCc1ccco1)c1cc(-c2cccs2)nc2ccccc12`: the “hERG current change (%, negative = inhibition) at 10uM” value turned out to be -1.68%.
As to `COc1ccc(C2(C)ON(c3ccccc3C(F)(F)F)C2=O)cc1` (stereo not shown), the “hERG current change (%, negative = inhibition) at 10uM” value was 5.36%.
As to `Cc1cccc(C)c1NC(=S)N1CCCN(C)CC1`, the “hERG current change (%, negative = inhibition) at 10uM” value turned out to be 15.2%.
For the compound `CCOC(=O)C1(Cc2cccc(OC)c2)CCN(Cc2csc(C(C)=O)c2)CC1`, the “hERG current change (%, negative = inhibition) at 10uM” value turned out to be -41.1%.
With `Cc1ccc(CN2CCSCC2)cc1`, the “hERG current change (%, negative = inhibition) at 10uM” value is 17.4%.
Consider `O=C(Nc1ccc(S(=O)(=O)N2CCCC2)cc1)c1cccc(OC(F)F)c1`, for which the “hERG current change (%, negative = inhibition) at 10uM” value was -54.3%.
Consider `C=CCc1cccc(C=Nc2ccc(Br)cc2)c1O`, for which the “hERG current change (%, negative = inhibition) at 10uM” value is given as -4.96%.
Under `O=C(CN1CCN(C(=O)c2ccco2)CC1)Nc1ccc(Cl)c(C(F)(F)F)c1` stands -67.1%; under `COc1ccccc1N1CCN(c2nc(C)cc(=O)[nH]2)CC1`, 11.6%; under `COCCCn1c(SCC(=O)NC2CCCCC2)nc2ccccc2c1=O`, -16.9%.
`CCOc1ccc(C(=O)OCCN(CC)CC)cc1.Cl`: the “hERG current change (%, negative = inhibition) at 10uM” value amounted to -44.8%.
As for `c1ccc(CCC2CCCCN2Cc2cn[nH]c2-c2cc3ccccc3o2)nc1` (stereo not shown), the “hERG current change (%, negative = inhibition) at 10uM” value is listed as -74.9%.
For `Cc1ccc2c(CC(=O)N3CCOCC3)coc2c1`, the “hERG current change (%, negative = inhibition) at 10uM” value is 8.58%.
For `O=[N+]([O-])c1cc(/C=N\O)ccc1Oc1ccc(F)cc1`, the “hERG current change (%, negative = inhibition) at 10uM” value is reported as -72.1%.
As to `CCOc1ccc(NC(=O)CCN2CCN(S(=O)(=O)c3ccc(F)cc3)CC2)cc1`, the “hERG current change (%, negative = inhibition) at 10uM” value was -16.5%.
Regarding `Cn1nc(-c2ccc(N3CCOCC3)c(NS(=O)(=O)c3ccc(Cl)cc3)c2)c2ccccc2c1=O`, the “hERG current change (%, negative = inhibition) at 10uM” value worked out at -9.74%.

(Values after paper PMC4336329 (PLoS ONE, 2015).)
